Compounds with a hit are over-represented: about 19% of the library has one in this group of screens.
DT40 TDP1 CPT = growth inhibition of DT40 Tdp1-/-;hTDP1 cells with camptothecin (screen for TDP1 inhibitors); chicken DT40 Tdp1-/-;hTDP1 cells + 20 nM CPT, ATP luminescence, 48 h; Potency, µM (top dose mostly 46.2 µM), inactives show at the top dose activity change, negative = growth inhibition, hits mostly inhibitors; 420,000 compounds, 12% hits; AID 686979; further: potency means the concentration at half of the fitted maximal effect; on the % scale 0 is the no-effect control and ±100 the full control effect; nearly all actives have a fitted effect of over 55% in size
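Cell growth measured by CellTiter-Glo luminescence after a minimum 48 h, 37 C compound exposure with 20 nM CPT in Tdp1-knockout DT40 cells stably expressing hTDP1, seeded 400/well; qHTS titration format.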
IL-1B inflam inh = inhibitors of inflammasome signaling (IL-1 beta secretion) | THP-1 LPS/ATP IL-1B secretion, AlphaLISA, 16 h; active compounds read low | activity change, % at 57.5 µM | 360,000 compounds, 4.7% hits; in the data active means activity change below about -50%; inconclusive means mostly about -30% to -49%; further: on the % scale 0 is the no-effect control and ±100 the full control effect
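THP-1 cells pretreated 1 hr with compounds (up to 57.5 uM final), then stimulated with LPS (250 ng/mL final) plus ATP (1.25 mM final); secreted IL-1B measured by AlphaLISA after 16 hr, decreased signal indicating inhibition.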
DT40 TDP1 no CPT = qHTS for Inhibitors of human tyrosyl-DNA phosphodiesterase 1 (TDP1): qHTS in cells in absence of CPT; DT40 Tdp1-/- hTDP1 cells, no CPT, ATP luminescence, 48 h; Potency, µM (top dose mostly 46.2 µM), without a hit: top-dose activity change, negative = growth inhibition, usual class: inhibitors; 420,000 compounds, 15% hits; AID 686978, 2013; further: potency means the concentration at half of the fitted maximal effect; on the % scale 0 is the no-effect control and ±100 the full control effect; nearly all actives have a fitted effect of over 55% in size
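Cells were dispensed at 400 per well, compounds added by pin tool, plates incubated ≥48 hr at 37 °C, then CellTiter-Glo added for 30 min at room temperature before luminescence reading. Line: DT40 Tdp1-/- complemented with hTDP1; camptothecin omitted.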
BCR signal inh = chronic active BCR signaling inhibition; Potency, µM (titrated, usually from 46.1 µM), for the others: top-dose activity change, negative = inhibition, most hits filed as inhibitors; AID 493014; 340,000 compounds, 0.05% hits; ABC-DLBCL IkBa-CBG/CBR reporter, luminescence ratio, 4 h; active means well fitted inhibition curve with a large enough effect in the signal ratio, with a control signal flat, not every such curve was filed as active; inconclusive means small, poorly fitted or top-dose-only effect, or effect the other way, or a change in a side signal; the % refers to the signal ratio;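 further: potency means the concentration at half of the fitted maximal effect; plate controls were basal doxycycline-induced cells for no effect and cells given 10 µM MG132 for full effect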
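TMD8 ABC-DLBCL cells carrying doxycycline-inducible green luciferase fused to IkappaBalpha plus unfused red luciferase were exposed to compounds (up to 46 uM) for 4 hrs at 37C. Activity came from the overlap-corrected green/red luminescence ratio.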
SW480 rerep = inducers of DNA re-replication in SW480 colon cancer cells; Potency, µM (highest dose often 46.1 µM), for inactives: at the top dose re-replication activation, actives largely listed as activators; 340,000 compounds, 1.8% hits; SW480 DNA re-replication, Hoechst DNA content imaging, 48 h; further: potency means the concentration at half of the fitted maximal effect; % of control where 0% means no effect; nearly all actives have a fitted effect of over 55% in size
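Image-based DNA-content assay: after two days of treatment, nuclei were labelled with the DNA dye Hoechst and imaged, and hits were compounds raising the count of nuclei showing high fluorescence intensity.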
MCF10A rereplic = induces DNA re-replication in MCF 10a normal breast cells; MCF 10A DNA re-replication, Hoechst nuclear intensity, 48 h; Potency, µM (highest dose often 46.1 µM), without a hit: top-dose activity, positive = re-replication, most hits filed as activators; 350,000 compounds, 2.9% hits; AID 624296; further: potency means the concentration at half of the fitted maximal effect; % of control where 0% means no effect; nearly all actives have a fitted effect of over 50% in size
The depositor's hits bear a star. Unless noted, the call rests on the fitted dose curve; in most records, active means well fitted curve in the direction sought with a large enough effect; inconclusive means small, poorly fitted or top-dose-only effect, or another doubt; inactive means no such curve, though single readings can be large; an effect the other way counts as inactive or inconclusive.

Results for CNS(=O)(=O)c1cc(NC(=O)c2cnc(SC)n2-c2ccccc2)ccc1C ?
DT40 TDP1 CPT: inconclusive; IL-1B inflam inh: -2; DT40 TDP1 no CPT: 15µM*; BCR signal inh: inconclusive; SW480 rerep: -1%; MCF10A rereplic: 0%

How did CSc1ccc(CN(C)Cc2nc3ccccc3c(=O)[nH]2)cc1 do in these assays?
DT40 TDP1 CPT: inconclusive; IL-1B inflam inh: 3; DT40 TDP1 no CPT: 15µM*; BCR signal inh: -6%; SW480 rerep: -3%; MCF10A rereplic: -3%

What do the screens show for `Cc1ccc2[nH]c(=O)c(CN(C(=O)c3cccs3)c3ccccc3)cc2c1`?
DT40 TDP1 CPT: inconclusive; IL-1B inflam inh: 1; DT40 TDP1 no CPT: 16µM*; BCR signal inh: 2%; SW480 rerep: 0%; MCF10A rereplic: 15%

What do the screens show for `OCCN1CCN(c2ncnc3c2ncn3[C@H]2CN(Cc3cccc(C(F)(F)F)c3)C[C@@H](CO)O2)CC1`?
DT40 TDP1 CPT: inconclusive; IL-1B inflam inh: 9; DT40 TDP1 no CPT: inconclusive

How did COc1ccc(OC)c(NC(=O)C2(C)CCN2C(=O)C(C)(C)c2ccccc2)c1 (stereo not drawn) do in these assays?
DT40 TDP1 CPT: inconclusive; IL-1B inflam inh: -3; DT40 TDP1 no CPT: inconclusive

What do the screens show for `Cc1cccc(-n2c(CCc3ccccc3)nnc2SCC(=O)c2ccccc2)c1`?
DT40 TDP1 CPT: 9.2µM*; IL-1B inflam inh: -86*; DT40 TDP1 no CPT: 9.2µM*; BCR signal inh: inconclusive; SW480 rerep: 4%; MCF10A rereplic: inconclusive

Results for Cc1cc(=O)[nH]c(N2CCCNCC2)n1 ?
DT40 TDP1 CPT: -29%; IL-1B inflam inh: 0; DT40 TDP1 no CPT: -13%; BCR signal inh: 6%; SW480 rerep: -6%; MCF10A rereplic: -14%

How did COC(=O)C(NC(=O)CC(C)C)(Nc1nc2c(s1)CCCC2)C(F)(F)F (stereo not drawn) do in these assays?
DT40 TDP1 CPT: 16µM*; DT40 TDP1 no CPT: 12µM*

Results for C=C1CC2(OC1=O)c1ccccc1CCc1ccccc12 ?
DT40 TDP1 CPT: 4.6µM*; IL-1B inflam inh: -102*; DT40 TDP1 no CPT: 2.9µM*; SW480 rerep: 4.1µM*; MCF10A rereplic: 2.9µM*

Results for OCCC1CN(Cc2ccc3cc(Cl)ccc3n2)CCN1Cc1ccsc1 (stereo not drawn) ?
DT40 TDP1 CPT: 13µM*; IL-1B inflam inh: -7; DT40 TDP1 no CPT: inconclusive; BCR signal inh: -8%; SW480 rerep: inconclusive; MCF10A rereplic: 19%

How did COc1cc2c(cc1OC)CN(C(=O)c1cccs1)CC2 do in these assays?
DT40 TDP1 CPT: -10%; IL-1B inflam inh: inconclusive; DT40 TDP1 no CPT: inconclusive; BCR signal inh: 0%; SW480 rerep: -7%; MCF10A rereplic: 15%

Results for CC(=O)Nc1ccccc1NC(=O)c1cc(C)ccc1C ?
DT40 TDP1 CPT: 17%; IL-1B inflam inh: 16; DT40 TDP1 no CPT: 9%; BCR signal inh: 4%; SW480 rerep: -3%; MCF10A rereplic: 3%

How did CCOC(=O)N1CCN(Cc2nc3cc(NC(=O)c4ccco4)ccc3n2CC)CC1 do in these assays?
DT40 TDP1 CPT: -20%; IL-1B inflam inh: inactive; DT40 TDP1 no CPT: inconclusive; BCR signal inh: 2%; SW480 rerep: 1%; MCF10A rereplic: 14%

How did C=C1C(=O)C2=CC1CCC(=O)C1(C)CCC(OC(C)=O)C(C)(C)C1CC2O (stereo not drawn) do in these assays?
DT40 TDP1 CPT: 2.1µM*; IL-1B inflam inh: -107*; DT40 TDP1 no CPT: 2.1µM*; SW480 rerep: 2.1µM*; MCF10A rereplic: 9.2µM*

Results for CCCc1nnc(NC(=S)Nc2ccccc2)s1 ?
DT40 TDP1 CPT: 4.6µM*; IL-1B inflam inh: -5; DT40 TDP1 no CPT: 3.3µM*; BCR signal inh: inconclusive; SW480 rerep: 5%; MCF10A rereplic: -1%

What do the screens show for `CCOc1ccc(-n2ccnc2SCC(=O)Nc2ccc(OC)cc2OC)cc1`?
DT40 TDP1 CPT: 6%; DT40 TDP1 no CPT: inconclusive

What do the screens show for `O=C(O)c1ccc(-n2ccnc2)c([N+](=O)[O-])c1`?
DT40 TDP1 CPT: 5%; IL-1B inflam inh: -14; DT40 TDP1 no CPT: -2%; BCR signal inh: 2%; SW480 rerep: 1%; MCF10A rereplic: -7%

Results for CC1=CCC2C(=O)N(c3cccc(C(=O)NCc4ccccc4)c3)C(=O)C2C1 (stereo not drawn) ?
DT40 TDP1 CPT: -7%; IL-1B inflam inh: 16; DT40 TDP1 no CPT: -14%; BCR signal inh: inconclusive; SW480 rerep: 0%; MCF10A rereplic: inconclusive

How did Oc1cccc(Nc2ncnc3c2oc2ccccc23)c1 do in these assays?
DT40 TDP1 CPT: 12µM*; IL-1B inflam inh: inconclusive; DT40 TDP1 no CPT: inconclusive; BCR signal inh: inconclusive; SW480 rerep: -5%; MCF10A rereplic: 5%

How did CCOc1ccc(C(C(=O)NC2CCCCC2)N(C(=O)Cc2cccs2)c2ccc(-n3cnnn3)c(OC)c2)cc1 (stereo not drawn) do in these assays?
DT40 TDP1 CPT: inconclusive; IL-1B inflam inh: 0; DT40 TDP1 no CPT: 23µM*; BCR signal inh: 0%; SW480 rerep: inconclusive; MCF10A rereplic: 24%

How did COc1ccccc1-c1nn(Cc2ccccc2)cc1/C=C/C(=O)O do in these assays?
DT40 TDP1 CPT: 0%; IL-1B inflam inh: 23; DT40 TDP1 no CPT: -1%; BCR signal inh: inconclusive; SW480 rerep: -17%; MCF10A rereplic: -3%

How did CC1(C)C(=O)OC(c2ccccc2)C(C)(C)C1=O (stereo not drawn) do in these assays?
DT40 TDP1 CPT: 4%; IL-1B inflam inh: -16; DT40 TDP1 no CPT: -14%; BCR signal inh: -3%; SW480 rerep: -5%; MCF10A rereplic: 0%

Results for O=C(CN1c2cccc3cccc(c23)S1(=O)=O)N1CCN(c2ccccc2)CC1 ?
DT40 TDP1 CPT: -17%; IL-1B inflam inh: 11; DT40 TDP1 no CPT: -22%; BCR signal inh: inconclusive; SW480 rerep: 2%; MCF10A rereplic: 9%

Results for Cc1oc(-c2ccc(Cl)cc2)nc1Cn1c(=O)cc(C)c2c(C)nn(-c3cccc(F)c3)c21 ?
DT40 TDP1 CPT: -2%; DT40 TDP1 no CPT: -11%

What do the screens show for `CC(O)CNCCOc1ccccc1OCc1ccccc1` (stereo not drawn)?
DT40 TDP1 CPT: inconclusive; IL-1B inflam inh: -13; DT40 TDP1 no CPT: inconclusive; BCR signal inh: -8%; SW480 rerep: 1%; MCF10A rereplic: 3%

What do the screens show for `CCN1CCN(c2ccc(N3CCN(S(=O)(=O)c4cc([N+](=O)[O-])ccc4C)CC3)nn2)CC1`?
DT40 TDP1 CPT: inconclusive; IL-1B inflam inh: -10; DT40 TDP1 no CPT: inconclusive; BCR signal inh: 13%; SW480 rerep: inconclusive; MCF10A rereplic: inconclusive

How did CCCCN(CC)S(=O)(=O)c1ccc2c(c1)CCCN2C(C)=O do in these assays?
DT40 TDP1 CPT: inconclusive; IL-1B inflam inh: 23; DT40 TDP1 no CPT: inconclusive; BCR signal inh: 1%; SW480 rerep: -10%; MCF10A rereplic: 8%
